# Measured values taken from ChEMBL document CHEMBL1157539, “Thousands of chemical starting points for antimalarial lead identification” (Nature, 2010).
# Tested on: Plasmodium falciparum
# Test: GSK_TCMDC: Inhibition of Plasmodium falciparum Dd2 in whole red blood cells, using parasite LDH activity as an index of growth. Test compounds present at 2uM
# Assay type: functional
row,Structure (SMILES),Inhibition
1,COc1ccc(Cl)cc1N1CCN(CCCNC(=O)c2ccc(-c3nc4cc(Cl)c(F)cc4[nH]3)cc2)CC1,98%
2,Cc1cc(Nc2ccc(C)c(Cl)c2)n2nc(C(F)(F)F)nc2n1,97%
3,C=C(NC(=O)c1cc(C)cc(C)c1)C(=O)OC,0%
4,Cc1noc(C)c1-c1cccc(CNCc2ccc(-c3ccc(-c4nc5cc(C(F)(F)F)ccc5[nH]4)cc3)cc2)c1.O=C(O)C(F)(F)F,97%
5,COC(=O)c1cccc(CNCc2ccc(-c3ccc(-c4nc5cc(C(F)(F)F)ccc5[nH]4)cc3)cc2)c1.O=C(O)C(F)(F)F,98%
6,O=C(NC1CCCC1)c1cc2c(=O)n3ccccc3nc2[nH]/c1=N/CCc1ccccc1,61%
7,O=C(N[C@H](CC1CCCCC1)C(=O)NC1CCCc2ccccc21)c1ccc(O)c(-c2cccc([N+](=O)[O-])c2)c1 (stereo not given in full),98%
8,CCN(CC)CCNC(=O)/C(=C/C=C/c1cc2cc(Cl)c(Cl)cc2[nH]1)OC,31%
9,O=C(O)C(F)(F)F.OC1CCCN(Cc2ccc(-c3ccc(-c4nc5ccccc5[nH]4)cc3)cc2)C1 (stereo not given),77%
10,O=C(Nc1ccc(SC(F)(F)F)cc1)Nc1ccc(Cl)c(Cl)c1,99%
11,Cc1cccc2nc(-c3ccc(-c4ccc(NC(=O)C5CCN(C)CC5)cc4)cc3)[nH]c12,92%
12,Cc1cc(C(=O)NC2CCN(Cc3ccccc3)CC2)ccc1-c1nc2cc(Cl)c(Cl)cc2[nH]1,32%
13,Cc1cc(OCCCNc2nc(NCCc3ccc(O)cc3)nc(N3CCNCC3)n2)c(Cl)c(C)c1Cl.O=C(O)C(F)(F)F,8%
14,COc1cc2nc(N3CCC(CNC(=O)c4ccc(-c5ccc(C(=O)N(C)C)cc5OCCO)cc4)CC3)nc(N)c2cc1OC,8%
15,CCCCOC(=O)[C@H](CCC)NC(=O)c1ccc(NS(=O)(=O)c2ccc3nc(N)[nH]c(=O)c3c2)cc1,3%
16,COc1ccc(NC(=O)[C@H](Cc2ccccc2)Nc2cc(C)nc(NCCc3ccccc3OC)n2)cc1.O=C(O)C(F)(F)F,83%
17,Cc1ccccc1C1CCN(c2ccc(NC(=O)c3ccc(Cl)nc3)cc2)CC1.O=C(O)C(F)(F)F,82%
18,Br.CCCc1cc(OCCCOc2ccccc2)ccc1OCCCON1C(=N)N=C(N)NC1(C)C,96%
19,COc1ccc2nc(SC(C)C(=O)c3c[nH]c4ccccc34)[nH]c2c1 (stereo not given),98%
20,Cc1ccc(C)c(C2CCN(CCCCNC(=O)c3ccc(NC(=O)c4ccc(Cl)cc4)cc3)CC2)c1,13%

row,Structure (SMILES),Inhibition
1,Cc1cccc2nc(-c3ccc(-c4ccc(CNC(C)C)cc4)cc3)[nH]c12.O=C(O)C(F)(F)F,62%
2,C=CCc1ccc(C[C@H](NC(=O)OC(C)(C)C)C(=O)OC)cc1,98%
3,O=C(Nc1ccccc1)N(Cc1cccc(-c2ccc(CNCCc3ccccc3)cc2)c1)C1CCN(Cc2ccccc2)CC1.O=C(O)C(F)(F)F,95%
4,CCN(CC)C(C)(C)CN(Cc1ccc(-c2ccc(C(F)(F)F)cc2)cc1)C(=O)Cn1c(CCc2cccc(F)c2F)nc(=O)c2ccccc21.O=C(O)C(O)C(O)C(=O)O,79%
5,CN1CCC(C(=O)Nc2cccc(-c3ccc(-c4nc5cc(F)ccc5[nH]4)cc3)c2)CC1,51%
6,COc1cc(NC(=O)/C=C/c2cc3ccccc3n2C)ccc1OCCN(C(C)C)C(C)C.Cl,68%
7,Cc1ccc(C)c(NC(=O)Nc2ccc(Nc3nc(C)cc(N4CCOCC4)n3)cc2)c1,48%
8,COc1cc(C(=O)N2CCOC(CCN3CCC[C@H]3C(=O)Nc3ccccc3)(c3ccc(Cl)c(Cl)c3)C2)cc(OC)c1OC (stereo not given in full),88%
9,COc1ccc2nc3cc(Cl)ccc3c(NCCCCN)c2c1.Cl,62%
10,CC(C)(C)NC(=O)c1ccc(Oc2ccc(OC(F)(F)F)cc2)c(NC(=O)C(C)(C)C)c1,2%
11,CCCCN(CCCC)CCCCNc1c2ccc(Cl)cc2nc2ccc(OC)cc12.Cl,96%
12,COc1ccc(-c2nc(NC(=O)CS(=O)(=O)c3ccc(F)cc3)sc2C)cc1,99%
13,CCOc1ccc(-c2n[nH]c(C(F)(F)F)c2-c2ccccc2OC)c(O)c1,12%
14,CCN1CCc2c1cc(C(=O)N[C@@H](Cc1ccccc1)[C@H](O)CNC(C)(C)c1cccc(C(F)(F)F)c1)cc2N1CCCCS1(=O)=O,99%
15,Cc1cccc2nc(C(=O)Nc3nc(CN4CCC(C)CC4)cs3)cn12,80%
16,COc1ccc2nccc(N3CCC(CCNCc4ccc5c(n4)NC(=O)CS5)CC3)c2c1.Cl,86%
17,CCCCNC(=O)[C@@H]1CCCN1C(=O)c1ccc(O)c(-c2ccc(Cl)c(Cl)c2)c1,92%
18,O=C(Nc1ccc(Cn2nc(Cl)c(N3CCCNCC3)cc2=O)cc1)Nc1ccc(-c2ccccc2)cc1.O=C(O)C(F)(F)F,36%
19,Cc1noc(C)c1CN1Cc2ccccc2OC2(CCN(Cc3c[nH]c4cnccc34)CC2)C1.O=C(O)C(F)(F)F,12%
20,O=C(O)C(F)(F)F.O=S(=O)(c1ccccc1)n1ccc2cc(Nc3ncnc4cc(C#C[C@H]5CCCN5)sc34)ccc21,56%
